{"source": "ChEMBL document CHEMBL1157539", "about": "“Thousands of chemical starting points for antimalarial lead identification” (Nature, 2010)", "type_in_all_cases": "functional", "key": {"[1]": {"tested_on": "Plasmodium falciparum", "assay": "GSK_TCMDC: Inhibition of Plasmodium falciparum 3D7 in whole red blood cells, using parasite LDH activity as an index of growth. Test compounds present at 2uM"}, "[2]": {"tested_on": "Plasmodium falciparum", "assay": "GSK_TCMDC: Inhibition of Plasmodium falciparum Dd2 in whole red blood cells, using parasite LDH activity as an index of growth. Test compounds present at 2uM"}, "[3]": {"tested_on": "HepG2", "assay": "GSK_TCMDC: Percent inhibition of human HepG2 cell line. Test compounds present at 10uM."}}}
{"smiles": "COc1ccccc1CCNc1nc(C)cc(N[C@@H](Cc2ccccc2)C(=O)NCc2cccs2)n1.O=C(O)C(F)(F)F", "values": [{"measurement": "Inhibition", "setting": "[1]", "value": 100, "unit": "%"}, {"measurement": "Inhibition", "setting": "[2]", "value": 73, "unit": "%"}, {"measurement": "Inhibition", "setting": "[3]", "value": 18, "unit": "%"}]}
{"smiles": "CN(CCCc1c[nH]c2ccccc12)CCC1CCC(NC(=O)/C=C/c2ccc(Cl)c(Cl)c2)CC1", "note": "(centres undefined)", "values": [{"measurement": "Inhibition", "setting": "[1]", "value": 99, "unit": "%"}, {"measurement": "Inhibition", "setting": "[2]", "value": 63, "unit": "%"}, {"measurement": "Inhibition", "setting": "[3]", "value": 38, "unit": "%"}]}
{"smiles": "O=C(Nc1ccc(-c2cccc(-c3nc4cc(C(F)(F)F)ccc4[nH]3)c2)cc1)c1ccoc1", "values": [{"measurement": "Inhibition", "setting": "[1]", "value": 96, "unit": "%"}, {"measurement": "Inhibition", "setting": "[2]", "value": 13, "unit": "%"}, {"measurement": "Inhibition", "setting": "[3]", "value": 52, "unit": "%"}]}
{"smiles": "CC(=O)c1cccc(NC(=O)c2ccc(Cl)c(S(=O)(=O)N3CCc4ccccc43)c2)c1", "values": [{"measurement": "Inhibition", "setting": "[1]", "value": 93, "unit": "%"}, {"measurement": "Inhibition", "setting": "[2]", "value": 11, "unit": "%"}, {"measurement": "Inhibition", "setting": "[3]", "value": 13, "unit": "%"}]}
{"smiles": "Cc1cc(NCCc2ccccc2)nc(NC(=N)Nc2ccc(Cl)cc2)n1", "values": [{"measurement": "Inhibition", "setting": "[1]", "value": 100, "unit": "%"}, {"measurement": "Inhibition", "setting": "[2]", "value": 100, "unit": "%"}, {"measurement": "Inhibition", "setting": "[3]", "value": 7, "unit": "%"}]}
{"smiles": "Cc1cc2ncn(-c3nccc(NCc4cccnc4)n3)c2cc1C.O=C(O)C(F)(F)F", "values": [{"measurement": "Inhibition", "setting": "[1]", "value": 99, "unit": "%"}, {"measurement": "Inhibition", "setting": "[2]", "value": 98, "unit": "%"}, {"measurement": "Inhibition", "setting": "[3]", "value": 0, "unit": "%"}]}
{"smiles": "C=C(C)COc1ccc(-c2n[nH]c(C(F)(F)F)c2-c2ccccc2OC)c(O)c1", "values": [{"measurement": "Inhibition", "setting": "[1]", "value": 98, "unit": "%"}, {"measurement": "Inhibition", "setting": "[2]", "value": 72, "unit": "%"}, {"measurement": "Inhibition", "setting": "[3]", "value": 19, "unit": "%"}]}
{"smiles": "CCCc1cc(Cc2cnc(N)nc2N)cc(OCCCCCC(=O)O)c1OC.Cl", "values": [{"measurement": "Inhibition", "setting": "[1]", "value": 95, "unit": "%"}, {"measurement": "Inhibition", "setting": "[2]", "value": 2, "unit": "%"}, {"measurement": "Inhibition", "setting": "[3]", "value": 8, "unit": "%"}]}
